Measurements taken from PubChem BioAssay (NCI).
Compounds without any hit were thinned out: in the full panel of roughly 79,000, 15% have a hit. Active and inactive are the calls of the source. Cut-off read from the data, not from the text of the source: active = growth inhibition above about 70%; inactive = the rest.

Assays:
[1] = NCI Yeast Anticancer Drug Screen. Data for the mec2-1 strain (AID 157); details: S. cerevisiae mec2-1 strain, active compounds read high
Outline: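 Strain: mec2-1 (DNA repair/cell cycle alteration). Compound exposure, then growth measured; inhibition expressed relative to vehicle.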

[2] = NCI Yeast Anticancer Drug Screen. Data for the rad14 strain (AID 159);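 note: 0% = growth of vehicle-treated control cultures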; details: S. cerevisiae rad14 strain growth inhibition, active compounds read high
Outline: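 Yeast cells carrying a defined DNA-repair defect were exposed to compounds, and growth inhibition was calculated relative to vehicle-treated control cultures.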

[3] = NCI Yeast Anticancer Drug Screen. Data for the sgs1 mgt1 strain (AID 161);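 note: 0% = growth of cultures given vehicle only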; details: S. cerevisiae sgs1 mgt1 strain, active compounds read high
Outline: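 Mutant yeast exposed to compound; growth scored against vehicle-only wells.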

[4] = NCI Yeast Anticancer Drug Screen. Data for the CLN2oe strain (AID 163);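 note: 0% = growth of vehicle-only control cultures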; details: S. cerevisiae CLN2oe strain, active compounds read high
Outline: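 Growth of a genetically modified yeast strain is measured after compound exposure and compared with cultures given vehicle alone.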

[5] = NCI Yeast Anticancer Drug Screen. Data for the cln2 rad14 strain (AID 165);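 note: 0% = growth equal to vehicle treated cultures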; details: S. cerevisiae cln2 rad14 strain, active compounds read high
Outline: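 Compounds are applied to the cln2 rad14 yeast strain, and growth is then compared with that of vehicle-treated cultures to give inhibition.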

[6] = NCI Yeast Anticancer Drug Screen. Data for the bub3 strain (AID 167); details: S. cerevisiae bub3 mutant strain, active compounds read high
Outline: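 Compounds were applied to a genetically altered yeast strain carrying a cell-cycle control defect. Growth inhibition was scored against vehicle-treated controls.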

[7] = NCI Yeast Anticancer Drug Screen. Data for the wt2 strain (AID 169);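 note: 0% = growth of vehicle-treated yeast cultures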; details: S. cerevisiae wt2 strain growth inhibition, active compounds read high
Outline: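 This strain belongs to a panel of yeast strains with defined genetic alterations in DNA damage repair or cell cycle control. Compounds are applied, and growth inhibition is measured against vehicle-treated cultures.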

[8] = NCI Yeast Anticancer Drug Screen. Data for the mlh1 strain (AID 171);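 note: 0% = growth of vehicle-treated control cultures of the same strain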; details: S. cerevisiae mlh1 strain growth inhibition, active compounds read high
Outline: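 Growth of the mutant yeast strain after compound exposure, expressed as inhibition relative to vehicle-only controls.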

[9] = NCI Yeast Anticancer Drug Screen. Data for the sgs1 strain (AID 173);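 note: 0% = growth of vehicle-only control cultures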; details: S. cerevisiae sgs1 mutant, active compounds read high
Outline: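 Growth of a yeast strain bearing a defined genetic alteration is measured after compound treatment. Inhibition is expressed relative to vehicle-only controls.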

[10] = NCI Yeast Anticancer Drug Screen. Data for the mlh1 rad18 strain (AID 175); details: S. cerevisiae mlh1 rad18 strain growth inhibition, active compounds read high
Outline: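 Read-out is yeast growth inhibition, calculated against vehicle-only controls. The compound was applied to a strain engineered with DNA damage repair alterations.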

[11] = NCI Yeast Anticancer Drug Screen. Data for the rad18 strain (AID 177); details: S. cerevisiae rad18 mutant growth inhibition, active compounds read high
Outline: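 Growth of the mutant yeast strain after compound exposure, normalised to vehicle-only cultures.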

[12] = NCI Yeast Anticancer Drug Screen. Data for the rad52 strain (AID 147);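 note: 0% = growth of vehicle-treated control cultures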; details: S. cerevisiae rad52 mutant growth inhibition, active compounds read high
Outline: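 Compounds are applied to a genetically defined yeast strain lacking normal DNA damage repair, and inhibition of growth is expressed relative to cultures given vehicle only.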

[13] = NCI Yeast Anticancer Drug Screen. Data for the wt1 strain (AID 149);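 note: 0% = growth of vehicle-treated wt1 cultures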; details: S. cerevisiae wt1 strain (SPY 50644) growth inhibition, active compounds read high
Outline: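 Yeast wt1 strain exposed to compounds; growth inhibition measured relative to vehicle-treated controls.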

[14] = NCI Yeast Anticancer Drug Screen. Data for the rad50EPP+ strain (AID 151);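 note: 0% = growth of vehicle-treated control cultures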; details: S. cerevisiae rad50 mutant strain, active compounds read high
Outline: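 Compounds were applied to the rad50EPP+ yeast strain, which bears a defined DNA repair alteration, and growth inhibition was determined relative to vehicle-treated cultures.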

[15] = NCI Yeast Anticancer Drug Screen. Data for the mgt1 strain (AID 153); details: S. cerevisiae mgt1 mutant growth inhibition, active compounds read high
Outline: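 Strain: mgt1 yeast, one of a set carrying defined DNA damage repair or cell cycle control alterations. Compound-treated growth compared with vehicle.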

[16] = NCI Yeast Anticancer Drug Screen. Data for the rad50 strain (AID 155);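 note: 0% = growth of vehicle-only cultures of the same strain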; details: S. cerevisiae rad50 strain growth inhibition, active compounds read high
Outline: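 Yeast carrying a defined DNA repair defect were exposed to test compounds, and growth was compared with vehicle-treated controls to give percent inhibition.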

[17] = at 5.0 µM (retest, dose inferred, filed as 0.5)
[18] = at 50.0 µM (retest, dose inferred, filed as 5.0)

Measured: growth inhibition

OC(/C=C/c1ccccc1)(Cc1cc(-c2ccccc2)n[nH]1)c1ccccc1 (centres undefined)
inactive: [1]; [17] 1% | [1]; at 11.0 µM 12% | [1]; at 33.0 µM 13% | [1]; at 100.0 µM 12% | [2]; at 1.2 µM 15% | [2]; at 3.7 µM 15% | [2]; at 11.0 µM 13% | [2]; at 33.0 µM 17% | [2]; at 100.0 µM 16% | [3]; [17] 17% | [4]; at 1.2 µM 23% | [4]; at 3.7 µM 24% | [4]; at 11.0 µM 24% | [4]; at 33.0 µM 26% | [4]; at 100.0 µM 24% | [5]; [17] -19% | [6]; at 1.2 µM 3% | [6]; at 3.7 µM 3% | [6]; [17] -10% | [6]; at 11.0 µM 2% | [6]; at 33.0 µM 7% | [6]; at 100.0 µM 6% | [7]; at 1.2 µM -11% | [7]; at 3.7 µM -8% | [7]; at 11.0 µM -15% | [7]; at 33.0 µM -8% | [7]; at 100.0 µM -14% | [8]; at 1.2 µM 10% | [8]; at 3.7 µM 12% | [8]; at 11.0 µM 12% | [8]; at 33.0 µM 13% | [8]; at 100.0 µM 14% | [9]; at 1.2 µM -9% | [9]; at 3.7 µM 6% | [9]; at 11.0 µM 4% | [9]; at 33.0 µM 9% | [9]; at 100.0 µM 1% | [10]; [17] 18% | [11]; at 1.2 µM 12% | [11]; at 3.7 µM 12% | [11]; at 11.0 µM 11% | [11]; at 33.0 µM 15% | [11]; at 100.0 µM 24%
active: [1]; [18] 97% | [1]; at 50.0 µM 99.1% | [3]; [18] 97% | [3]; at 50.0 µM 97.8% | [5]; [18] 94% | [5]; at 50.0 µM 98.3% | [6]; [18] 98% | [6]; at 50.0 µM 99.2% | [10]; [18] 97% | [10]; at 50.0 µM 98.7%

CC1SC2(C(=O)Nc3ccc(Cl)cc32)N(c2ccc(Cl)cc2)C1=O (centres undefined)
active: [12]; at 33.0 µM 98% | [12]; at 100.0 µM 89% | [15]; at 33.0 µM 98% | [15]; at 100.0 µM 95% | [16]; at 33.0 µM 96% | [16]; at 50.0 µM 99.6% | [16]; at 100.0 µM 96% | [1]; at 33.0 µM 99% | [1]; at 50.0 µM 99.8% | [1]; at 100.0 µM 98% | [2]; at 33.0 µM 99% | [2]; at 100.0 µM 99% | [3]; at 50.0 µM 99.8% | [4]; at 33.0 µM 99% | [4]; at 100.0 µM 81% | [5]; at 50.0 µM 99.5% | [6]; at 33.0 µM 95% | [6]; at 50.0 µM 99.5% | [6]; at 100.0 µM 97% | [7]; at 33.0 µM 98% | [7]; at 100.0 µM 98% | [8]; at 33.0 µM 97% | [8]; at 100.0 µM 93% | [9]; at 33.0 µM 98% | [9]; at 100.0 µM 94% | [10]; at 50.0 µM 99.5% | [11]; at 33.0 µM 97% | [11]; at 100.0 µM 81%
inactive: [12]; at 1.2 µM -2% | [12]; at 3.7 µM 0% | [12]; at 11.0 µM 17% | [13]; at 1.2 µM -3% | [13]; at 3.7 µM -4% | [13]; at 11.0 µM -3% | [13]; at 33.0 µM 68% | [13]; at 100.0 µM 61% | [14]; at 1.2 µM -2% | [14]; at 3.7 µM -3% | [14]; at 11.0 µM -1% | [14]; at 33.0 µM -2% | [14]; at 100.0 µM 1% | [15]; at 1.2 µM -5% | [15]; at 3.7 µM -4% | [15]; at 11.0 µM 3% | [16]; at 1.2 µM -14% | [16]; at 3.7 µM 0% | [16]; [17] 20% | [16]; at 11.0 µM 10% | [16]; [18] -1% | [1]; at 1.2 µM -3% | [1]; at 3.7 µM 3% | [1]; [17] 11% | [1]; at 11.0 µM 18% | [1]; [18] 5% | [2]; at 1.2 µM -3% | [2]; at 3.7 µM -2% | [2]; at 11.0 µM 10% | [3]; [17] 15% | [3]; [18] 4% | [4]; at 1.2 µM -7% | [4]; at 3.7 µM -7% | [4]; at 11.0 µM 12% | [5]; [17] -1% | [5]; [18] -11% | [6]; at 1.2 µM 3% | [6]; at 3.7 µM 12% | [6]; [17] 28% | [6]; at 11.0 µM 31% | [6]; [18] 9% | [7]; at 1.2 µM -4% | [7]; at 3.7 µM -5% | [7]; at 11.0 µM -3% | [8]; at 1.2 µM -1% | [8]; at 3.7 µM -1% | [8]; at 11.0 µM 12% | [9]; at 1.2 µM -2% | [9]; at 3.7 µM 0% | [9]; at 11.0 µM 12% | [10]; [17] 8% | [10]; [18] -4% | [11]; at 1.2 µM -41% | [11]; at 3.7 µM 11% | [11]; at 11.0 µM 35%

Cc1c2cccc(Sc3ccccc3)c2c2c3c(cccc13)[S+](c1ccccc1)C2 (centres undefined)
inactive: [12]; at 1.2 µM 13% | [12]; at 3.7 µM 41% | [13]; at 1.2 µM 8% | [13]; at 3.7 µM 19% | [14]; at 1.2 µM 4% | [14]; at 3.7 µM 12% | [14]; at 11.0 µM 39% | [15]; at 1.2 µM 5% | [15]; at 3.7 µM 4% | [16]; at 1.2 µM 25% | [16]; at 3.7 µM 69% | [16]; [17] 58% | [1]; at 1.2 µM 7% | [1]; at 3.7 µM 30% | [1]; [17] 28% | [2]; at 1.2 µM -1% | [2]; at 3.7 µM 17% | [3]; [17] 18% | [4]; at 1.2 µM -3% | [4]; at 3.7 µM -1% | [5]; [17] 7% | [6]; at 1.2 µM -5% | [6]; at 3.7 µM 27% | [6]; [17] 16% | [7]; at 1.2 µM 6% | [7]; at 3.7 µM 25% | [8]; at 1.2 µM 0% | [8]; at 3.7 µM 22% | [9]; at 1.2 µM 10% | [9]; at 3.7 µM 40% | [10]; [17] 18% | [11]; at 1.2 µM 28% | [11]; at 3.7 µM 65%
active: [12]; at 11.0 µM 96% | [12]; at 33.0 µM 95% | [12]; at 100.0 µM 88% | [13]; at 11.0 µM 96% | [13]; at 33.0 µM 96% | [13]; at 100.0 µM 88% | [14]; at 33.0 µM 88% | [14]; at 100.0 µM 88% | [15]; at 11.0 µM 97% | [15]; at 33.0 µM 95% | [15]; at 100.0 µM 90% | [16]; at 11.0 µM 97% | [16]; at 33.0 µM 94% | [16]; [18] 97% | [16]; at 50.0 µM 90.9% | [16]; at 100.0 µM 82% | [1]; at 11.0 µM 98% | [1]; at 33.0 µM 95% | [1]; [18] 97% | [1]; at 50.0 µM 93.5% | [1]; at 100.0 µM 91% | [2]; at 11.0 µM 98% | [2]; at 33.0 µM 96% | [2]; at 100.0 µM 90% | [3]; [18] 98% | [3]; at 50.0 µM 94.2% | [4]; at 11.0 µM 96% | [4]; at 33.0 µM 92% | [4]; at 100.0 µM 84% | [5]; [18] 96% | [5]; at 50.0 µM 93.4% | [6]; at 11.0 µM 97% | [6]; at 33.0 µM 94% | [6]; [18] 97% | [6]; at 50.0 µM 95.2% | [6]; at 100.0 µM 87% | [7]; at 11.0 µM 97% | [7]; at 33.0 µM 95% | [7]; at 100.0 µM 86% | [8]; at 11.0 µM 98% | [8]; at 33.0 µM 96% | [8]; at 100.0 µM 93% | [9]; at 11.0 µM 97% | [9]; at 33.0 µM 95% | [9]; at 100.0 µM 87% | [10]; [18] 97% | [10]; at 50.0 µM 93.3% | [11]; at 11.0 µM 97% | [11]; at 33.0 µM 95% | [11]; at 100.0 µM 83%
